Bioassay records (PubChem BioAssay)
PREPL inh – inhibitors of human prolyl oligopeptidase-like enzyme PREPL; Q4J6C6; recombinant PREPL, fluorescence polarization activity-based probe; inhibition, % at 5.96 µM; 0.68% of 320,000 active; AID 2751; in the data active means inhibition above about 43%;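 further: 0% = enzyme with DMSO and 100% = wells lacking enzyme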
LYPLA1 inh – LYPLA1 (human) inhibition in PME1 counter-screen; O75608; recombinant LYPLA1, FP-Rh probe fluorescence polarization; inhibition, % at 5.9 µM; 0.16% of 320,000 active; AID 2174;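 active means inhibition above the mean of all tested compounds plus 3 SD, set per campaign, cut at about 14% in these data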;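 further: inhibitors block serine hydrolase probe labeling of LYPLA1 so polarization falls; 0% = enzyme with DMSO and 100% = wells lacking LYPLA1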
PME-1 inh – blocks human protein phosphatase methylesterase 1; Q9Y570; recombinant PME-1, FP-Rh probe fluorescence polarization; inhibition, % at 5.9 µM; 0.53% of 320,000 active;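 active means inhibition above the campaign mean of all compounds plus 3 SD, cut at about 26% in these data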;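 further: competitive labeling of PME-1 active site by serine hydrolase directed probe; 0% = PME-1 with DMSO and 100% = wells lacking PME-1 enzyme; inhibitors block probe labeling so polarization falls and inhibition rises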
Target sequence (Q9Y570 whole entry, looked up): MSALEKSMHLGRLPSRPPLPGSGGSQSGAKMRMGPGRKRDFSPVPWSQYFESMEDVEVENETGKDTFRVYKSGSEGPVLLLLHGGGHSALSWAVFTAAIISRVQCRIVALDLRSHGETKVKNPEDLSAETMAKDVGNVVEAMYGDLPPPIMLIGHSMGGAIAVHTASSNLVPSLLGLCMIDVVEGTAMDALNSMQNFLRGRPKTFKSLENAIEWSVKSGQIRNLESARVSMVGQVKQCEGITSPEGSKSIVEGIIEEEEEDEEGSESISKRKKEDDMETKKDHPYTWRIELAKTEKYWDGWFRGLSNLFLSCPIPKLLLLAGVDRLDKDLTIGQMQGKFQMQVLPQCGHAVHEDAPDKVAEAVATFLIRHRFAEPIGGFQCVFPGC
LYPLA2 inh – LYPLA2 (human) inhibition in PME1 counter-screen; recombinant LYPLA2, FP-Rh probe fluorescence polarization; O95372; inhibition, % at 5.9 µM; 0.38% of 320,000 active;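 active means inhibition above the screen-wide mean plus 3 SD, limit set per campaign, cut at about 26% in these data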;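 further: 0% = LYPLA2 with DMSO and 100% = wells lacking LYPLA2 enzyme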
Target sequence (O95372 whole entry, looked up): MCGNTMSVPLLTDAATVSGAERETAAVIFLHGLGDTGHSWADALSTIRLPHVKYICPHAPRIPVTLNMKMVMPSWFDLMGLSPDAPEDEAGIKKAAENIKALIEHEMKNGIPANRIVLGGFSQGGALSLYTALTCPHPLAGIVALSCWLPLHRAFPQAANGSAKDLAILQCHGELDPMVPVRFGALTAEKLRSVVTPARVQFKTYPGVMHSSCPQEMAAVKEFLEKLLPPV
Fam108B counter – blocks mouse Fam108B hydrolase in RBBP9 counter-screen. recombinant Fam108B, FP-Rh probe fluorescence polarization. AID 1947. inhibition, % at 9.51 µM. 0.33% of 300,000 active;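 active means inhibition above the screen mean inhibition plus 3 SD, computed separately per campaign, cut at about 18% in these data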;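 further: inhibitors lower polarization as less probe binds the enzyme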
GSTO1 inh – counter-screen for RBBP9 inhibitors: inhibitors of human GSTO1. P78417. recombinant GSTO1, activity-based probe fluorescence polarization. inhibition, % at 5.96 µM. 1.1% of 300,000 active;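 active means inhibition above the campaign mean inhibition plus 3 SD, cut at about 35% in these data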;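 further: 0% = GSTO1-1 with DMSO and 100% = wells lacking GSTO1-1 enzyme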
LYPLA2 confirm – counter-screen for PME1 inhibitors: confirmation of human LYPLA2 inhibitors. shares compounds with LYPLA2 inh. recombinant LYPLA2, FP-Rh probe fluorescence polarization. inhibition, % at 5.9 µM. 72% of 1,100 active. AID 2232;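 active means mean inhibition across replicates above the hit cutoff set in the primary screen, cut at about 26% in these data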;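 further: blocked labeling of the enzyme by serine hydrolase FP-Rh probe lowers polarization; 0% = enzyme with DMSO and 100% = wells lacking LYPLA2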
LYPLA2 ABPP – inhibitors of human LYPLA2; inhibition, % at 20 µM; 30% of 150 active; rhLYPLA2 in mouse brain proteome, gel ABPP FP-Rh; shares compounds with LYPLA2 inh;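 active means inhibition of LYPLA2 enzyme probe labeling above about 50%, limit read from the data; inactive means inhibition below that limit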;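 further: loss of FP-Rh probe labeling of the LYPLA2 gel band measured as band density; 0% = DMSO only control band and 100% = blank gel background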
Starred values were filed as active, the others as inactive; . = no result given. This is a sample that favours compounds with a hit; in the whole collection about 2% have one here.

SMILES | PREPL inh | LYPLA1 inh | PME-1 inh | LYPLA2 inh | Fam108B counter | GSTO1 inh | LYPLA2 confirm | others
CC(=O)c1ccc(N2CCN(c3ccc(S(=O)(=O)NCCCN(C)C)cc3[N+](=O)[O-])CC2)cc1 | 21.1 | 9.8 | -5.4 | 26.2* | -3.4 | -1.3 | 19.1
O=C(NCCCC1CCCC1)C1CCC(=O)N(Cc2ccc(Cl)cc2)C1 (centres undefined) | -4.0 | 2.0 | 12.0 | 27.5* | -0.8 | -2.7 | 33.7*
O=C(NCC1CCN(c2ccc(S(=O)(=O)N3CCOCC3)cc2)CC1)c1cccc(Cl)c1 | 30.9 | 1.3 | 2.2 | 31.7* | 0.2 | 2.7 | 30.7*
O=C(COc1ccccc1C(=O)NCc1ccccc1)Nc1ccccc1 | -6.9 | -4.3 | -4.7 | -9.7 | . | . | .
CCN(CC)CCNC(=O)c1cc(Br)c(N)cc1OC | -7.3 | 1.2 | 2.8 | 2.1 | -4.1 | 3.3 | .
CC(=O)O[C@H]1[C@H](C)OC=C[C@@H]1OC(C)=O | 14.8 | 1.9 | -1.0 | -5.3 | 6.0 | 1.9 | .
COc1ccc(OC)c(-c2cc(C(=O)Nc3c(C)nn(Cc4ccccc4C)c3C)no2)c1 | 2.6 | 11.1 | -5.5 | 63.7* | -6.8 | -3.5 | 54.6* | LYPLA2 ABPP=50.0*
CCc1nnc(NS(=O)(=O)c2ccc(N/C=C(\C=O)c3nc4cc(Cl)ccc4o3)cc2)s1 | 1.5 | -0.3 | 6.0 | 29.3* | -2.9 | -21.4 | 42.6*
Cc1ccc(NC2=C(Cl)C(=O)OC2OC(=O)c2ccc(C)cc2)cc1 (centres undefined) | -28.6 | -2.6 | -1.6 | 30.5* | 1.1 | 3.1 | 37.9*
CCCCNC(=S)N(CCN(C)C)Cc1cc2cc3c(cc2[nH]c1=O)OCCO3 | 14.2 | 1.2 | 3.8 | -5.9 | -0.4 | 14.8 | .
Cc1cc(C=O)c(C)n1-c1cccc(C(=O)O)c1 | -0.2 | -3.3 | -6.4 | -1.7 | 1.5 | 3.8 | .
COc1ccc(N=C2SC(C(=O)Nc3ccc4c(c3)OCO4)CC(=O)N2C)cc1 (centres undefined) | 21.1 | -1.8 | -2.2 | 52.6* | 3.2 | 2.1 | 39.2*
Cc1ccc(NC(=O)CCc2ccc(C)o2)c(C)c1 | 6.0 | -6.1 | -4.1 | -12.2 | -4.1 | 8.2 | .
COc1ccc(C(=O)ON=C2CCCc3nonc32)cc1 | . | . | . | . | . | . | . | LYPLA2 ABPP=6.0
O=C(Cc1ccccn1)c1ccc(Cl)cc1 | -2.3 | 0.2 | -1.1 | 3.0 | 1.9 | 3.6 | .
C[C@H](CO)N1C[C@H](C)[C@@H](CN(C)C(=O)NC2CCCCC2)Oc2ccc(NC(=O)Nc3ccccc3)cc2C1=O | 11.4 | . | . | . | . | . | .
O=C(Nc1ccc(S(=O)(=O)NC2=NCCCCC2)cc1)c1cc(S(=O)(=O)N2CCOCC2)ccc1F | 2.2 | -0.7 | 3.8 | 1.3 | -1.4 | 1.3 | .
COc1ccc(OC)c(-c2cc(C(=O)Nc3c(C)nn(Cc4ccccc4Cl)c3C)no2)c1 | 4.7 | -1.7 | -4.8 | 39.5* | -9.0 | -5.8 | 28.6*
CSc1ccccc1N=Cc1nc(-c2ccccc2)oc1O | 22.1 | 8.0 | 23.3 | 15.7 | -3.1 | -3.8 | .
O=S(=O)(c1ccc(NC(=S)N/N=C/c2ccc(O)c(O)c2)cc1)N1CCOCC1 | 33.2 | -18.1 | 15.5 | 4.1 | 1.8 | 20.6 | .
O=C1c2cccc3cccc(c23)C(=O)N1CC1CCN(CC(O)COc2ccc3ccccc3c2)CC1 (centres undefined) | -22.0 | 2.5 | -4.8 | 47.3* | -6.7 | -7.3 | 38.2*
CC(=O)c1ccc(N2CCN(c3ccc(S(=O)(=O)NCCN(C)C)cc3[N+](=O)[O-])CC2)cc1 | 25.9 | 4.3 | 2.3 | 28.1* | 3.2 | 5.0 | 31.2*
O=C1c2ccc(Oc3ccc4c(c3)C(=O)N(CCCO)C4=O)cc2C(=O)N1CCCO | 4.1 | 4.5 | -3.0 | 29.4* | 1.7 | -8.7 | 15.3
CS(=O)(=O)c1ccc(C(=O)NC2CCCc3ccccc32)cc1 (centres undefined) | 15.8 | 1.5 | -6.0 | 4.3 | -0.6 | 10.7 | .
COc1cccc(OCC(O)CN2CCC(CN3C(=O)c4cccc5cccc(c45)C3=O)CC2)c1 (centres undefined) | 6.1 | 9.3 | -2.5 | 38.8* | -0.5 | 1.2 | 50.9* | LYPLA2 ABPP=12.0
SMILES | PREPL inh | LYPLA1 inh | PME-1 inh | LYPLA2 inh | Fam108B counter | GSTO1 inh | LYPLA2 confirm | others
COc1cc(-c2c(C#N)c(N)nc(SCc3ccncc3)c2C#N)cc(OC)c1OC | 11.7 | 2.7 | 5.5 | 35.1* | -2.9 | -20.5 | 29.0*
Cc1cc(C)cc(NC(=S)NCc2ccc3[nH]c4c(c3c2)CCCC4)c1 | 12.3 | -3.6 | 9.4 | -2.3 | 2.2 | 0.8 | .
COc1ccccc1C(=O)NC(=O)CSc1ccc(C)c(C)c1 | -1.9 | . | . | . | . | . | .
O=C(Cn1cnc2ccccc2c1=O)c1ccc(Br)cc1 | 9.3 | -5.8 | 3.4 | 28.6* | 1.0 | 2.9 | 42.4*
COc1ccc(N2CCN(c3ncnc4c3nnn4Cc3ccccc3Cl)CC2)cc1 | 6.6 | 8.4 | -7.0 | 35.2* | 2.1 | 3.4 | 39.8*
O=C(O)c1ccc(-c2cccc(Cl)c2)o1 | -4.1 | -0.2 | 3.2 | 0.9 | 1.0 | 5.2 | .
COc1ccc(Cl)cc1C(=O)Nc1cccc(-c2ccc3nncn3n2)c1 | 5.3 | 7.1 | -5.3 | 27.0* | 3.3 | -14.3 | 29.9*
N#Cc1ccc(CN2CCN(C(=O)Cn3nc(C(N)=O)c4ccccc4c3=O)CC2)cc1 | -0.8 | 0.2 | -1.3 | 29.3* | -1.8 | 0.5 | 13.9
Cc1cc(C)c(C)c(S(=O)(=O)NCCCn2ccnc2)c1C | 0.2 | -1.0 | 3.2 | 1.6 | 1.5 | 2.2 | .
O=C(Nc1ccc(S(=O)(=O)C(F)F)cc1)c1cccc(S(=O)(=O)N2CCOCC2)c1 | -1.9 | -6.4 | -3.5 | 35.3* | 0.9 | -0.6 | 37.6*
CN(C(=O)COC(=O)CCc1c[nH]c2ccccc12)c1ccccc1 | -11.4 | -2.3 | -6.1 | -7.1 | -1.5 | 7.7 | .
CCOC(=O)c1cnc(-n2nc(C)cc2C)nc1Nc1ccc(OC)cc1 | 9.8 | 2.8 | 2.9 | -3.4 | 0.1 | -1.4 | .
